Experimental data reported in PubChem BioAssay (NCI).
This is part of a sample that, as a whole, favours compounds with a hit. Of some 83,000 tested, about 20% had one in any assay.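 Single-dose data. Exposure time 48 hours. Values below 10 considered active.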 Values without a mark were called inactive. The source made the active and inactive calls.

Each compound was assayed on HL-60(TB) leukemia (assay: NCI-60 one-dose screen, 48 h (100 = growth as untreated, 0 = no growth, -100 = all killed)). Details: 10 µM unless noted.

SMILES | growth
CCN1CCC[C@H]1c1cc(O)c2c(c1OC)C[C@H]1C[C@H]3[C@H](N)C(=O)C(C(N)=O)=C(O)[C@@]3(O)C(=O)C1=C2O | -49.2% (active)
CNC(=O)c1cc(Oc2ccc3nc(NC(=O)Nc4ccc(C(F)(F)F)cc4)sc3c2)ccn1 | 120%
O=c1oc2ccc3ccccc3c2cc1-c1ccnc2[nH]c(=S)[nH]c(=O)c12 | 87.3%
COc1cc2c(c(OC)c1OC)C(=O)/C(=C/c1cc(C)c(O)c(C)c1)S2 | 13.6%
O=C(/C=C/c1cccc(Cl)c1)c1ccc(O)c(CN2CCN(c3cc4c(cc3F)c(=O)c(C(=O)O)cn4C3CC3)CC2)c1 | 27.3%
CCOC(=O)C#Cc1c(C(=O)OCC)nnn1Cc1ccc(C(F)(F)F)cc1 | 39%
CCCCCCCCSc1ncnc2c1ncn2CO | 94.5%
CC1/C=C/C=C/C=C/C=C/C=C/C=C/C=C/C(O[C@@H]2O[C@H](C)[C@H](O)[C@@H](O)[C@@H]2N)CC(O)C(C(=O)O)C(O)CC(=O)CC(O)CC(O)CC(O)CC(=O)CCCC(=O)CC(=O)OC1C(C)CC(C)C(O)CC(=O)c1ccc(N)cc1 (stereo partly specified) | -60.3% (active)
CCOC(=O)C1=C(C(=O)c2ccccc2)C(c2cccc([N+](=O)[O-])c2)C(C(=O)c2ccccc2)=C(C(=O)OCC)N1 | 66.8%
N#Cc1c2c(c(N)[nH]c1=O)C(=O)NC2(O)c1ccccc1 (stereo unspecified) | 93.8%
O=c1c(-c2nc3ccccc3[nH]2)cc2ccccc2n1Cc1cn(Cc2ccccc2Cl)nn1 | 67.4%
COc1ccccc1N1CCCCC1 | 101%
COc1ccc2c(c1)C(c1c[nH]c3ccccc13)(c1c[nH]c3ccccc13)CCO2 | 41.2%
O=C1c2ccccc2-c2nnc(-c3ccc(Br)cc3)cc21 | 0.71% (active)
CCOC(=O)CC(c1ccccc1)C(C#N)c1ccccc1 (stereo unspecified) | 99.3%
C=C1CC[C@@H]2[C@](C)(COC(C)=O)[C@H](OC(C)=O)CC[C@@]2(C)[C@@H]1CC(Nc1ccc(S(=O)(=O)NC(C)=O)cc1)C1=CCOC1=O (stereo partly specified) | -31.1% (active)
NC(=NCCCOc1ccc(Cl)cc1)Nc1ccc(C(F)(F)F)cc1 | 94.4%
COc1ccc(OC)c2c1[nH]c(=O)c1c3ccccc3cn21 | -49.3% (active)
CCOC(=O)C1=C(C)NC(=O)NC1c1c(Cl)n(-c2ccccc2)c2ccccc12 (stereo unspecified) | 73.4%
COc1cc(CN(c2ccc(C)cc2)C2OC(=O)c3ccccc32)cc(OC)c1OC (stereo unspecified) | -30.4% (active)
CC(C)C[C@H](NC(=O)/C=C/Cn1ccc2ccccc2c1=O)B(O)O | 24.2%
COc1cc(C)ccc1Oc1nc(Nc2ccc(N3CCOCC3)cc2)ncc1N=Cc1cc(C(F)(F)F)cc(C(F)(F)F)c1 | 67.4%
C=CCn1c(SCC(=O)Nc2ccc(C(=O)/C=C/c3cc(OC)c(OC)c(OC)c3)cc2)nnc1-c1cc(-c2ccc(Cl)cc2)nc2ccccc12 | 98.7%
CS(=O)(=O)c1nccc(-c2c(-c3ccc(OCCc4ccccc4)cc3)nc3sccn23)n1 | 89.5%
CCN=Cc1c(O)c(O)c(C(C)C)c2cc(C)c(-c3c(C)cc4c(C(C)C)c(O)c(O)c(C=NCC)c4c3O)c(O)c12 | 27.3%
C=C1C(=O)O[C@H]2[C@H]1CC/C(COC(=O)CSCSCC(=O)OC/C1=C/CC[C@@]3(C)O[C@H]3[C@H]3OC(=O)C(=C)[C@@H]3CC1)=C\CC[C@@]1(C)O[C@@H]21 | -53.9% (active)
